Reference: ChEMBL document CHEMBL3433997, “St. Jude Leishmania screening dataset” (2016)

The compounds below were run against Glucose transporter (Leishmania mexicana) (UniProt O61059) (assay: ST_JUDE_LEISH: Cytotoxicity at 2uM final concentration against transgenic Leishmania Mexicana promastigotes LmGT2 that are glucose transport deficient and complemented with the L. Mexicana glucose transporter 2. Activity is measured by DNA content using SYBR green in vitro).
Type: functional
In the case of `N#Cc1cccc(-c2nc(NCc3cccc(C(F)(F)F)c3)nn2-c2cccc(C(F)(F)F)c2)c1`, the inhibition is reported as -0.56%. In the case of `O=C(Nc1ccc(-c2ccc(-c3nc4ccccc4[nH]3)s2)cc1)Nc1ccc(Cl)c(Cl)c1`, the inhibition is reported as 11.2%. `CCCCN(CCCC)Cc1cc2ccccc2cc1O` was tested, and the inhibition was -0.3%. `COc1ccccc1CN1CCC(NC(=O)c2ccc(-c3cccc(Cl)c3)s2)CC1` gave an inhibition of 2.23%. For `CCCN1CCC2(CC1)NC(C(=O)NCCC(C)C)Cc1c2[nH]c2cc(Cl)ccc12` (stereo not given), the inhibition was 2.82%. Compound `Cc1cc(N2CCCC2)nc(Nc2ccc(NC(=O)c3ccccc3F)cc2)n1` has an inhibition of -0.95%. In the case of `CC(C)(C)CC(=O)Nc1ccc(Nc2cc(-c3ccncc3)cc3ncc(C(N)=O)cc23)cc1`, the inhibition is reported as 1.26%. Work on `COc1ccc(CN(C)CCCc2ccc(NC(=O)c3cccc4c(O)c5ccccc5nc34)cc2)cc1OC` yielded an inhibition of 1.93%. With `COc1ccc(CNCc2ccsc2)cc1-c1ccc(OC)c(S(=O)(=O)NCCN2CCCC2)c1` the inhibition was -1.86%. `Cc1nc(-c2ccncc2)sc1C(=O)Nc1ccc(Cl)cc1C(=O)Nc1ccc(Cl)cc1` gave an inhibition of 2.19%. `CCNc1cc(C(=O)N[C@@H](Cc2ccccc2)[C@H](O)CNC23CCC(CC2)CC3)cc(N2CCCCS2(=O)=O)c1` showed an inhibition of 0.09%. With `c1ccc(-c2cc(NCCCCNc3cc(-c4ccccc4)nc4ccccc34)c3ccccc3n2)cc1` the inhibition was 6.81%. In the case of `Cc1[nH]c(C)c(-c2ccc(-c3ccc(Cl)cc3)cc2)c(=O)c1Cl`, the inhibition is reported as 1.13%. With `CS(=O)(=O)c1ccc(OCCCN(Cc2ccccc2C(F)(F)F)c2ccc(C#N)c(C(F)(F)F)c2)cc1` the inhibition was 0.65%. Compound `CC(=O)Nc1ccc(OCCCCN(Cc2ccccc2C(F)(F)F)c2ccc(C(F)(F)F)c(C#N)c2)c(Cl)c1` has an inhibition of 0.64%. For `COc1ccc(CC2(c3ccc(F)cc3)N=C(N)N(CCCc3ccc(F)c(F)c3)C2=O)cc1` (stereo not given), the inhibition was 3.88%. Compound `Cc1c(Cl)cccc1S(=O)(=O)Nc1cccc(CCN2CCC(N3CCCCC3)CC2)c1` has an inhibition of 2.25%. `CCNc1cc(C(=O)N[C@@H](Cc2cccc(F)c2)[C@H](O)CNC(C)CCCC(C)C)cc(N2CCCCS2(=O)=O)c1` (stereo not given in full) showed an inhibition of 1.42%. With `COc1ccc(CNC2CCN(C)CC2)cc1-c1ccc(S(=O)(=O)NCc2ccccc2)c(C)c1` the inhibition was 7.94%. `CC(=O)Nc1ccc(OCCN(CC(C)C)c2ccc(C(F)(F)F)c(C#N)c2)c(Cl)c1` showed an inhibition of 8.7%. `CC(C)CCN1CCC(Oc2ccc(NC(=O)c3ccc4ncccc4c3)cc2Cl)C1` (stereo not given) was tested, and the inhibition was 1.94%. `O=C(Nc1ccc(-c2cccc(-c3nc4cc(F)ccc4[nH]3)c2)cc1)Nc1ccc(Cl)c(Cl)c1` was tested, and the inhibition was 3.36%. With `c1ccc(-c2cc3cccc(-c4nc5cnccc5[nH]4)c3o2)cc1` the inhibition was 10.6%. Work on `N#Cc1ccc2c(c1)CCN(CCC1CCC(NC(=O)c3cc4cccc(Cl)c4[nH]3)CC1)CC2` (stereo not given) yielded an inhibition of 9.05%. `COc1ccccc1C1CCN(C2CCC(NC(=O)/C=C/c3cccc(C(F)(F)F)c3)CC2)CC1` (stereo not given) was tested, and the inhibition was 5.04%. Work on `COc1ccc2nc(N(CCCn3ccnc3)C(=O)C=Cc3cccs3)sc2c1` yielded an inhibition of -2.84%. In the case of `CCCCOP(=O)(OCCCC)C(=Cc1ccc(O)c2ccccc12)P(=O)(OCCCC)OCCCC`, the inhibition is reported as 5.24%. `Cn1cc(CN2CCC(OC(c3ccccc3)c3ccc(Cl)cc3)CC2)cn1` (stereo not given) gave an inhibition of -0.63%. `C=Cc1sc(CNCCCNc2cc(=O)c3ccccc3[nH]2)c(C)c1Br` was tested, and the inhibition was -0.58%. `O=C(Nc1cccc(C(F)(F)F)c1)Nc1cc(F)c(F)cc1Cl` gave an inhibition of 2.36%. In the case of `CNCCCNc1ccnc2cc(Cl)ccc12`, the inhibition is reported as 5.03%. In the case of `CN1CCN(Cc2cccc(-c3ccc4c(Nc5cc(O)c(Cl)cc5F)ccnc4c3)c2)CC1`, the inhibition is reported as 13%. In the case of `Cn1ncc2c3c(CCN4CCC(NCc5cc6c(cn5)OCCO6)CC4)c(Cl)cnc3ccc21`, the inhibition is reported as -0.85%. For `O=C(Nc1cccc(-c2cccc(CN3CCCC3)c2)c1)c1cccc(Cl)c1`, the inhibition was 4.9%. With `CCn1c(Cc2ccccc2)nnc1SCC(=O)N1c2ccccc2Sc2ccccc21` the inhibition was 2.39%. In the case of `Cc1cccc2nc(-c3cccc(-c4ccc(NC(=O)Nc5ccc(Cl)cc5)cc4)c3)[nH]c12`, the inhibition is reported as -3.06%. `COc1ccc(C(=O)CCC(=O)N(Cc2ccc(-c3ccc(CNCCc4ccccc4)cn3)cc2)C(C)CN(C)C)cc1F` (stereo not given) gave an inhibition of 0.82%. For `CC(C)(C)c1ccc(-c2nc3c(ccc4nc(N)nc(N)c43)[nH]2)cc1`, the inhibition was -2.76%. `COc1cc2nc(NCCc3ccccc3)nc(N(C)Cc3ccccc3)c2cc1OC` showed an inhibition of 2.95%. Compound `CN1CCC(C(=O)Nc2ccc(-c3ccc(-c4nc5cc(C(F)(F)F)ccc5[nH]4)s3)cc2)CC1` has an inhibition of -0.16%.
